Among the data in PMC7819943, “Rice protein-binding microarrays: a tool to detect cis-acting elements near promoter regions in rice” are binding signal values, retold here.

The full ranking holds about 68,000 sequences; the median of “fluorescence intensity (a.u.)” is about 9,100, and the highest 2% start at about 16,000. Only a selection was taken, and the highest values are over-represented in it overall.

The target of this test is OsWRKY34 (Oryza sativa, UniProt Q0JBA9 1-250). The experiment in a line: protein-binding microarray (RPBM); PBS, 2% BSA, 51.3 ng/ul salmon testes DNA, 50 uM zinc acetate, 200 nM TF, 25 C, 1 h; high values mean tight binding. As to conditions: protein: recombinant; tags: N-terminal polyhistidine and DsRed monomer fusion (pET32a); label: CyDye5-dUTP incorporated in the synthesized complementary strand; 3' TTTTT single-stranded linker to array surface; dsDNA, one strand shown. The essentials: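 For the binding signal, per-feature fluorescence intensity was read in arbitrary units on an Axon 4000B scanner. Before scanning, a 2% BSA-blocked custom Agilent array made double-stranded with Cy5-dUTP was washed after 1 h at 25 °C with 200 nM protein and 50 µM zinc acetate. The proteins were Ni–NTA-purified transcription factors with N-terminal polyhistidine and DsRed fusions, expressed in E. coli BL21-CodonPlus.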
Chain of OsWRKY34 (Q0JBA9 entry or part of it): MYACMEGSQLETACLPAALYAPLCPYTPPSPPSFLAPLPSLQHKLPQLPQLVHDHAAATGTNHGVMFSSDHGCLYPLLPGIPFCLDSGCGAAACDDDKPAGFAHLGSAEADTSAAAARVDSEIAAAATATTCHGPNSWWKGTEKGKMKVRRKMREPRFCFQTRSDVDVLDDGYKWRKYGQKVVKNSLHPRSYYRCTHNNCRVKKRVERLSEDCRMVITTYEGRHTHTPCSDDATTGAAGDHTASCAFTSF
Consider “AAGTTATAAGATGTTTTGACTTTGGTCAAAGTCAAACTGCCGGAGTCACCTAGTGCAG”, for which the binding signal is 14600 fluorescence intensity (a.u.).
Under “AGCTGGCTAAATCATATTTCCAAAGTCTCTCTCGTCTCTCCGGAGTCACCTAGTGCAG” stands 8510 fluorescence intensity (a.u.); under “ACTGTGGTTTCTAGTGGGTTTTATTATTTTATAATTTGTACGGAGTCACCTAGTGCAG”, 8480 fluorescence intensity (a.u.).
Under “GTCTCTCTCACCGTCTCCGTGCTCCTCCGCCGCCCAAGGGCGGAGTCACCTAGTGCAG” stands 12900 fluorescence intensity (a.u.); under “ATTGGTGGTAATCGGAGGTGGAGGTGGGCGTGATGATCTCCGGAGTCACCTAGTGCAG”, 11100 fluorescence intensity (a.u.).
Under “AAACGAATAGTCAAACGTTGATCGAAAAGTCAACGGCGTCCGGAGTCACCTAGTGCAG” stands 19300 fluorescence intensity (a.u.).
Turning to “GTTAACTTGCTTATATGGTACTAGAAGAAAAACTTAATGGCGGAGTCACCTAGTGCAG”, the binding signal is 64900 fluorescence intensity (a.u.).
The same measure for “GAAGAGGAGAGAGGAAGAGAGGTGGAAAGGGGAGGGGAAGCGGAGTCACCTAGTGCAG”: 9460 fluorescence intensity (a.u.); for “CGTTCTCTGTCTGTCCCGCACTCCCGCCTTTTGCCAAAGCCGGAGTCACCTAGTGCAG”: 9610 fluorescence intensity (a.u.); for “CGCCGTTGACTTTTTTAAAAATGTTTGACCGTTCCTCTTACGGAGTCACCTAGTGCAG”: 20900 fluorescence intensity (a.u.).
On to “GTTATTCAAAACTATAGTTATCTTCCGCCTATTTTTTTATCGGAGTCACCTAGTGCAG”, for which the binding signal was 10600 fluorescence intensity (a.u.).
Under “GCCATTATATCTGCAGTTCTTTTCTGTGCTAAAATTTTAGCGGAGTCACCTAGTGCAG” stands 17100 fluorescence intensity (a.u.); under “ACATTTCTGTTATTCCCCGCGGACAAGTCACAACTACTTCCGGAGTCACCTAGTGCAG”, 9830 fluorescence intensity (a.u.); under “CTTTTTCCTTGCAATCGTGATTCTTTTTTTTTTCCCTTTTCGGAGTCACCTAGTGCAG”, 17400 fluorescence intensity (a.u.).
Under “AAACATGTGCTAAAAAGTCAACGGTGTCAAACATTTTGAACGGAGTCACCTAGTGCAG” stands 10400 fluorescence intensity (a.u.); under “GCTTAATTACATGGGAGAGGCTTTGTTTCTTGTTTATTTTCGGAGTCACCTAGTGCAG”, 8760 fluorescence intensity (a.u.); under “TATTGCACCTTTTCTCTATTGTTTTGAATTCAGTGAAGATCGGAGTCACCTAGTGCAG”, 11600 fluorescence intensity (a.u.).
The same measure for “GCATGGAGGCGTTTCATCAAACACCTTGCGCCTGCGGGAGCGGAGTCACCTAGTGCAG”: 8030 fluorescence intensity (a.u.); for “GTCATTTATTTTTACCAACGTTTGACTATTCGTCTTATTTCGGAGTCACCTAGTGCAG”: 9430 fluorescence intensity (a.u.).
“GTGCTGTGATTGGCCGCGCGGGATTTCCTGGGCGGGCGGGCGGAGTCACCTAGTGCAG”: the binding signal was 15500 fluorescence intensity (a.u.).
Under “GATTTGATGGATTTGTTGAGAGATATGCTTCTTAAGCCAACGGAGTCACCTAGTGCAG” stands 8300 fluorescence intensity (a.u.); under “ATTATCCTCTTGTTTTTCAACTGGAATGAACCACCAACAACGGAGTCACCTAGTGCAG”, 9790 fluorescence intensity (a.u.).
The same measure for “GAGGAGGGGAGAAACGGGAGGTTGGTGGTGGTGGTGGAGGCGGAGTCACCTAGTGCAG”: 15200 fluorescence intensity (a.u.).
